{"source": "PubChem BioAssay AID1645878", "about": "(National Center for Advancing Translational Sciences (NCATS), 2021)", "note": "The list shows a part of the results. Results filed as inconclusive are left out. Calls of active or inactive are those of the source. The call rests on the fitted dose curve; in most records, active means well fitted inhibition curve with a large enough effect; inconclusive means small, poorly fitted or top-dose-only effect; inactive means no such curve, though single readings can be large or run the other way.", "data": [{"biological_target": "Nicotinamide N-methyltransferase (Homo sapiens) (UniProt P40261)", "sequence (P40261 whole entry, looked up)": "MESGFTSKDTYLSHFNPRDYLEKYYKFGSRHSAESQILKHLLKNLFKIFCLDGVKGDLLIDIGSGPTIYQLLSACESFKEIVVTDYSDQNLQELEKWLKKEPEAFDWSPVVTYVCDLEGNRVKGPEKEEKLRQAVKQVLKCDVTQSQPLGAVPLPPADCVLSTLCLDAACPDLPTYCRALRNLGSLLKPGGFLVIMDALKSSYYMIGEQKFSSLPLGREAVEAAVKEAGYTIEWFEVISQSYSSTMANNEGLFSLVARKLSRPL", "assay": "Counterscreen qHTS for Inhibitors of N-terminal methyltransferase 1 (NTMT1): NNMT MTaseGlo assay", "conditions": "NNMT MTase-Glo luminescence, SAH detection; series mostly up to 57.1 µM", "from_the_text": "Assay Submitter (PI): Rong Huang Ph.D. Purdue University, West Lafayette, IN 47907 The N-terminal methytransferase 1 is the first methyltransferase that methylates protein alpha-N-amines and plays an important role in regulating cell mitosis, chromatin interactions and DNA repair. It is observed to be over-expressed in various cancer patient tissues like malignant melanoma and colorectal cancer tissues. Knockdown of NTMT1 in cancer cells causes cell mitotic defects and enhances sensitivity to DNA damaging chemotherapeutics. […] These critical cellular processes in which NTMT1 is implicated, coupled with emerging links to cellular dysfunction, strengthen the inference that NTMT1 is a compelling novel anticancer target. […] To address this unmet need, a panel of assay is created and established to enable quantitative high-throughput screening (qHTS) for novel, potent, and selective small molecule NTMT1 inhibitors. […] MTaseGlo Assay is a luminescence screen that measure the activity of methyltransferases based on the reaction product S-adenosyl homocysteine (SAH). […]\nMaterials: NNMT enzyme, SAM, NA, and control is provided by the Huang laboratory. […] 11; Detection; Luminescence; Plates were read using luminescence optics on a ViewLux detector (PerkinElmer). […]", "values": [{"smiles": "CC(C)(O)c1ccc2c(c1)C(=O)CC1[C@](C)(CO)CCC[C@]21C", "note": "(some centres not stated)", "outcome": "inactive"}, {"smiles": "COc1cc2ncnc(Nc3cccc(Cl)c3F)c2cc1OC(=O)N1CCN(C)C[C@H]1C", "outcome": "inactive"}]}]}
